Assay [1] in a line: qHTS Assay for Identifying Gametocytocidal Compounds (AID 743244; active = well fitted curve in the direction sought with a large enough effect; an effect the other way counts as inactive or inconclusive;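 also: % is scaled to controls: 0 for no effect and ±100 for the full control effect; actives lower the fluorescent signal which means gametocytes are killed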). The conditions noted are these: P. falciparum 3D7 stage III-V gametocytes, alamarBlue, 72 h; max response: stronger effect = lower value. A digest of the protocol: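 Stage III–V gametocytes of P. falciparum 3D7 were seeded at 20,000 cells/well onto pre-dispensed compounds. After 72 h, 37 °C, 5% CO2, alamarBlue was added for another 24 h.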
For orientation: Quantitative high-throughput screening tests each substance at several concentrations.

Assay [2] is described as follows: qHTS profiling for inhibitors of Plasmodium falciparum (3D7) proliferation (AID 743322).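 Also: infected erythrocytes exposed to compound for 72 h before lysis; 100% = DMSO vehicle wells and 0% = 0.29 µM artemisinin.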 The settings on record: P. falciparum 3D7 proliferation; at 28.7 µM (top of the series) unless noted. A digest of the protocol: (§1)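 Parasite DNA was quantified by SYBR Green I fluorescence (ex 485, em 535 nm) after overnight lysis in saponin/Triton buffer at room temperature. Cultures at 0.3% parasitemia and 2.5% hematocrit were first exposed to compound for 72 h at 37 C; signals were normalised to artemisinin (0.29 uM) and vehicle wells.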

A short description of assay [3]: qHTS profiling for inhibitors of Plasmodium falciparum (DD2) proliferation (AID 743323). The settings on record: lower = more inhibition; at 28.7 µM (top of the series) unless noted. A digest of the protocol:
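1536-well qHTS; infected RBCs 0.3% parasitemia/2.5% Hct final; cpd 72 h 37 C 5% CO2; lysis buffer + SYBR Green I, o/n RT dark; FI 485/535; norm. to 0.29 uM artemisinin and DMSO, plate-stack corrected.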

The nature of assay [4]: qHTS profiling for inhibitors of Plasmodium falciparum (HB3) proliferation (AID 743324; active = well fitted curve in the direction sought with a large enough effect; an effect the other way counts as inactive or inconclusive;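 also: 100% = DMSO vehicle wells and 0% = artemisinin-treated control wells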). The settings on record: Plasmodium falciparum HB3 blood-stage proliferation; at 28.7 µM (top of the series) unless noted. A digest of the protocol:
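SYBR Green fluorescence (485 ex/535 em) of lysed cultures, incubated overnight at room temperature in the dark, quantifies parasite DNA. Infected erythrocytes at 0.3% parasitemia and 2.5% hematocrit were exposed 72 h; values normalized to DMSO and 0.29 uM artemisinin controls.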

The nature of assay [5]: qHTS profiling of the MIPE4 collection as inhibitors of Plasmodium falciparum (3D7) proliferation (AID 743344).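 Also: scaled between DMSO vehicle wells and 0.29 µM artemisinin as full inhibition.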 The settings on record: P. falciparum 3D7 in erythrocytes, SYBR Green DNA fluorescence, 72 h; at 28.5 µM (top of the series) unless noted. A digest of the protocol: as §1
A short description of assay [6]: qHTS profiling of the MIPE4 collection as inhibitors of Plasmodium falciparum (DD2) proliferation (Rep 2) (AID 743346). The conditions noted are these: P. falciparum Dd2 in erythrocytes, SYBR Green DNA, 72 h; at 28.5 µM (top of the series) unless noted. Summed up: as §1
Assay [7] is described as follows: qHTS profiling of the MIPE4 collection as inhibitors of Plasmodium falciparum (HB3) proliferation (AID 743347).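 Also: plate controls were DMSO vehicle wells for no effect and artemisinin wells for full effect.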 The conditions noted are these: P. falciparum HB3 in erythrocytes, SYBR Green DNA, 72 h; at 28.5 µM (top of the series) unless noted. Summed up: as §1
The nature of assay [8]: Cell Proliferation Assay Versus the ED40515 IL2 Independent ATL cell lines (AID 1053194; calls by dose curve). The settings on record: ED40515 IL2-independent ATL cells. A digest of the protocol:
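CellTiter-Glo luminescence, read after 15 min at RT, gave viability of IL-2-free ED40515 cells (1000/well, RPMI plus 5% FBS) following 48 h drug exposure at 37C. Control wells held DMSO or 9.2 uM bortezomib.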

Assay [9] in a line: High-throughput drug toxicity screening in the BPDCN cell line Gen2.2 (AID 1224824).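 Also: cells exposed to compounds for 48 h before reading.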 The conditions noted are these: Gen2.2 BPDCN cells; at 45.8 µM (top of the series) unless noted. A digest of the protocol: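 Gen2.2 cells (500/well) in phenol red-free RPMI with 10% FBS were exposed to compounds for 48 h at 37 °C, 5% CO2. Viability was read by CellTiter-Glo luminescence and normalized to DMSO (100%) and 9.2 uM bortezomib (0%).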

Assay [10] in a line: High-throughput drug toxicity screening in the BPDCN cell line Cal-1 (AID 1224825). The settings on record: Cal-1 BPDCN cell viability, qHTS; at 45.8 µM (top of the series) unless noted. A digest of the protocol: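 CellTiter-Glo luminescence after 48 h compound exposure; percent activity scaled with DMSO as 100% and bortezomib (9.2 uM final) as 0%. Cal-1 cells seeded at 500/well in RPMI, 10% FBS, no phenol red.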

Assay [11] is described as follows: qHTS assay for measurement of the activity of small molecule inhibitors on Zika virus induced Caspase-3 activity in human iPSC derived neural progenitor cells (hNPCs) (AID 1224857; active = well fitted curve in the direction sought with a large enough effect; an effect the other way counts as inactive or inconclusive; also: % of control where 0% means no effect; nearly all actives have a fitted effect of over 65% in size). A digest of the protocol:
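Values are percent inhibition of virus-induced caspase-3/7 signal, scaled between uninfected cells and ZIKV-infected cells. Infection used 2 FFU/cell for 6 h after 1 h compound exposure.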

Assay [12] in a line: qHTS assay for measurement of the activity of small molecule inhibitors on Zika virus induced Caspase-3 activity in human astrocytoma cells (AID 1224859; active = well fitted curve in the direction sought with a large enough effect; an effect the other way counts as inactive or inconclusive;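 also: plate controls were ZIKV-infected untreated cells for no effect and uninfected cells for full effect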). Summed up:
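Compound added 1 h pre-infection; ZIKV 2 FFU/cell on SNB-19 cells, 6 h, 37 C/5% CO2. Caspase-Glo 3/7 luminescence; values as % inhibition of ZIKV-induced caspase activity.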

Assay [13] can be described thus: qHTS Screen of the MIPE 4.0 Collection Against Ewings Sarcoma (RDES) (AID 1259252; active = well fitted curve in the direction sought with a large enough effect; an effect the other way counts as inactive or inconclusive; also: potency is read from the fitted curve at half-maximal effect; nearly all actives have a fitted effect of over 35% in size). Summed up: (§2)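 Viability screen: 48 h incubation at 37C, 95% humidity, 5% CO2 with serially titrated compound, followed by CellTiter-Glo readout.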
A short description of assay [14]: qHTS Screen of the MIPE 4.0 Collection Against Ewings Sarcoma (TC71) (AID 1259253; active = well fitted curve in the direction sought with a large enough effect; an effect the other way counts as inactive or inconclusive; also: potency is read from the fitted curve at half-maximal effect; nearly all actives have a fitted effect of over 40% in size). Summed up:
as §2

Assay [15] can be described thus: qHTS Screen of the MIPE 4.0 Collection Against Ewings Sarcoma (EW8) (AID 1259255; active = well fitted curve in the direction sought with a large enough effect; an effect the other way counts as inactive or inconclusive; also: nearly all actives have a fitted effect of over 35% in size; also: potency is read from the fitted curve at half-maximal effect;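 as to viability: 100% = DMSO-treated cells and 0% = medium-only wells without cells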). A digest of the protocol: as §2
The nature of assay [16]: qHTS profiling of the MIPE4 collection as inhibitors of Plasmodium falciparum (DD2) proliferation (AID 743345). The conditions noted are these: P. falciparum Dd2 in erythrocytes, SYBR Green DNA, 72 h; at 28.5 µM (top of the series) unless noted. Summed up:
as §1

The nature of assay [17]: Cell Proliferation Assay Versus the ED40515 IL2 Dependent ATL cell lines (AID 1053195; calls by dose curve). The settings on record: ED40515 IL2-dependent ATL cells. Summed up: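 CellTiter-Glo luminescence (15 min, RT) measured viability after 48 hours at 37C; cells were ED40515 +IL2, 1000/well, in phenol red-free RPMI with 5% FBS. Controls: DMSO and 9.2 uM bortezomib.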

Several values for one entry are separate records, joined by “and”; a condition that tells them apart may be missing. Equal values may be shown once. Inconclusive results are not listed. Activity calls are given as the source filed them. Unless noted, no rule for the calls is given here.

`Cc1cc2c(F)c(Oc3ncnn4cc(OC[C@@H](C)O)c(C)c34)ccc2[nH]1`: in assay [1], the max response was -5% (inactive). Further, the remaining parasite growth % (stronger effect = lower value) in assay [2] was determined as 101%. The activity, percent of control in assay [3] was determined as 101%. In addition, the remaining proliferation (% of control), lower = more inhibition in assay [4] is 75.1%. Also, the parasite growth, % of DMSO control in assay [5] was found to be 46.6%. The parasite growth, % of control (lower = inhibition) in assay [6] stood at 54.4%. In addition, in assay [7], the growth, % of control was 76.7%. Besides, the Potency in assay [8] is 1.05 µM (active); in assay [13], 2.35 µM (active); in [14], 13.2 µM (active); in [15] it was 20.9 µM (active). For the same molecule, the cell viability, % of control (lower = more cytotoxic) in [9] amounted to 249%. In assay [10], the viability (% of control) came to 71.2%. Besides, the Potency entry in [11] and in [12] was “inactive” throughout.

`COc1cc(Oc2ccnc3cc(OC)c(OC)cc23)ccc1NC(=O)NC(C)c1nccs1` (stereo not given): in assay [1], the max response is 6.55% (inactive). Further, in assay [2], the remaining parasite growth % (stronger effect = lower value) is 69.7%. The activity, percent of control in assay [3] is 56.8%. The remaining proliferation (% of control), lower = more inhibition in assay [4] worked out at 16.5%. The molecule further came in with a parasite growth, % of DMSO control in assay [5] of 22.7%. In assay [16], this molecule gave a parasite growth remaining, % of DMSO control (lower = more inhibition) of 85.4%. In addition, the parasite growth, % of control (lower = inhibition) in assay [6] was determined as 40.3%. Besides, the growth, % of control in assay [7] was 71.5%. Further, in assay [8], the Potency is 9.35 µM (active). In assay [9], the cell viability, % of control (lower = more cytotoxic) turned out to be 98.9%. This molecule also displayed a viability (% of control) in assay [10] of 32.2%. Moreover, the Potency entry in assay [11] and in [12] was “inactive” throughout.

As to `CN(C)C(=O)c1ccc(S(=O)(=O)c2ccc(NC(=O)[C@@](C)(O)C(F)(F)F)c(Cl)c2)cc1`, in [1], the max response was 2.79% (inactive). Also, the remaining parasite growth % (stronger effect = lower value) in assay [2] came to 67.3%. In addition, in assay [3], the activity, percent of control is 97.4%. This molecule also had a parasite growth, % of DMSO control in [5] of 34.8%. In addition, the parasite growth remaining, % of DMSO control (lower = more inhibition) in assay [16] worked out at 96.7%. Further, the parasite growth, % of control (lower = inhibition) in [6] was 95.9%. This molecule also came in with a growth, % of control in assay [7] of 62%. The Potency in assay [8] is 9.35 µM (active); in [17], 332 nM (active); in [13], 20.9 µM (active); in assay [14] it was 18.7 µM (active). Moreover, the cell viability, % of control (lower = more cytotoxic) in assay [9] was determined as 41.1%. The same molecule yielded a viability (% of control) in assay [10] of 20.3%. For the same molecule, the Potency entry in assay [11], in [12] and in assay [15] was “inactive” each time.

On to `C#Cc1cccc(Nc2ncnc3cc(OCCOC)c(OCCOC)cc23)c1`, for which the max response in assay [1] was 10.7% (inactive) and -0.582% (inactive). Besides, in [2], the remaining parasite growth % (stronger effect = lower value) turned out to be 12.2%. Besides, the activity, percent of control in assay [3] was 27.9%. In addition, in [4], the remaining proliferation (% of control), lower = more inhibition stood at 6.23%. For the same molecule, the parasite growth, % of DMSO control in assay [5] was found to be 24.3%. In assay [16], this molecule returned a parasite growth remaining, % of DMSO control (lower = more inhibition) of 50.4%. For the same molecule, the parasite growth, % of control (lower = inhibition) in [6] came out at 43.1%. Besides, the Potency is 11.8 µM (active) in assay [8], 4.18 µM (active) in [13], 14.8 µM (active) in [14] and 23.5 µM (active) in assay [15]. In addition, in assay [9], the cell viability, % of control (lower = more cytotoxic) turned out to be 24.7%. In [10], the viability (% of control) turned out to be 10.9%. Moreover, the Potency result in [11] and in assay [12] was “inactive” in each case.

For `CCOc1cc(N2CCC(O)CC2)ccc1Nc1ncc2c(n1)N(C)c1ccccc1C(=O)N2C`, the remaining parasite growth % (stronger effect = lower value) in assay [2] was 6.85%. The activity, percent of control in assay [3] worked out at 1.46%. The remaining proliferation (% of control), lower = more inhibition in assay [4] is -0.346%. In assay [5], this molecule yielded a parasite growth, % of DMSO control of 4.46%. Further, the parasite growth remaining, % of DMSO control (lower = more inhibition) in assay [16] turned out to be 7.18%. The parasite growth, % of control (lower = inhibition) in assay [6] turned out to be 5.98%. Moreover, the growth, % of control in assay [7] stood at 5.43%. Further, the Potency is 5.26 µM (active) in [8], 20.9 µM (active) in [13], 16.6 µM (active) in assay [14] and 23.5 µM (active) in [15]. The cell viability, % of control (lower = more cytotoxic) in assay [9] was found to be 6.39%. The molecule further yielded a viability (% of control) in assay [10] of 2.19%. In addition, the Potency entry in assay [11] and in assay [12] was “inactive” in each case.

As for `CCn1c(-c2nonc2N)nc2cnc(Oc3cccc(NC(=O)c4ccc(OCCN5CCOCC5)cc4)c3)cc21`, in [1], the max response was 33.1% (inactive). For the same molecule, the remaining parasite growth % (stronger effect = lower value) in [2] came to 15.3%. Further, the activity, percent of control in assay [3] was 20.7%. Further, the remaining proliferation (% of control), lower = more inhibition in assay [4] worked out at 14.7%. In [5], this molecule registered a parasite growth, % of DMSO control of 13.1%. In assay [16], this molecule had a parasite growth remaining, % of DMSO control (lower = more inhibition) of 57.9%. In addition, the parasite growth, % of control (lower = inhibition) in [6] came to 22.1%. Further, the growth, % of control in assay [7] stood at 3.64%. The Potency in assay [17] was 590 nM (active); in assay [13], 5.9 µM (active); in assay [14], 13.2 µM (active); in assay [15] it was 11.8 µM (active). For the same molecule, the cell viability, % of control (lower = more cytotoxic) in assay [9] was 84.4%. The molecule further yielded a viability (% of control) in [10] of 33.2%. Also, the Potency result in [11] and in assay [12] was “inactive” each time.
